# Laboratory results taken from PubChem BioAssay.
# Biological target: Neurogenic locus notch homolog protein 2 (Homo sapiens) (UniProt Q04721)
# Test: small molecules binding Notch2 protein – biochemical, small-molecule microarray, 635 nm fluorescence, stem cell growth factors, primary screen (AID 1073)
# Settings: higher = more signal
# Neurogenic locus notch homolog protein 2 (Homo sapiens), sequence (Q04721 whole entry, looked up): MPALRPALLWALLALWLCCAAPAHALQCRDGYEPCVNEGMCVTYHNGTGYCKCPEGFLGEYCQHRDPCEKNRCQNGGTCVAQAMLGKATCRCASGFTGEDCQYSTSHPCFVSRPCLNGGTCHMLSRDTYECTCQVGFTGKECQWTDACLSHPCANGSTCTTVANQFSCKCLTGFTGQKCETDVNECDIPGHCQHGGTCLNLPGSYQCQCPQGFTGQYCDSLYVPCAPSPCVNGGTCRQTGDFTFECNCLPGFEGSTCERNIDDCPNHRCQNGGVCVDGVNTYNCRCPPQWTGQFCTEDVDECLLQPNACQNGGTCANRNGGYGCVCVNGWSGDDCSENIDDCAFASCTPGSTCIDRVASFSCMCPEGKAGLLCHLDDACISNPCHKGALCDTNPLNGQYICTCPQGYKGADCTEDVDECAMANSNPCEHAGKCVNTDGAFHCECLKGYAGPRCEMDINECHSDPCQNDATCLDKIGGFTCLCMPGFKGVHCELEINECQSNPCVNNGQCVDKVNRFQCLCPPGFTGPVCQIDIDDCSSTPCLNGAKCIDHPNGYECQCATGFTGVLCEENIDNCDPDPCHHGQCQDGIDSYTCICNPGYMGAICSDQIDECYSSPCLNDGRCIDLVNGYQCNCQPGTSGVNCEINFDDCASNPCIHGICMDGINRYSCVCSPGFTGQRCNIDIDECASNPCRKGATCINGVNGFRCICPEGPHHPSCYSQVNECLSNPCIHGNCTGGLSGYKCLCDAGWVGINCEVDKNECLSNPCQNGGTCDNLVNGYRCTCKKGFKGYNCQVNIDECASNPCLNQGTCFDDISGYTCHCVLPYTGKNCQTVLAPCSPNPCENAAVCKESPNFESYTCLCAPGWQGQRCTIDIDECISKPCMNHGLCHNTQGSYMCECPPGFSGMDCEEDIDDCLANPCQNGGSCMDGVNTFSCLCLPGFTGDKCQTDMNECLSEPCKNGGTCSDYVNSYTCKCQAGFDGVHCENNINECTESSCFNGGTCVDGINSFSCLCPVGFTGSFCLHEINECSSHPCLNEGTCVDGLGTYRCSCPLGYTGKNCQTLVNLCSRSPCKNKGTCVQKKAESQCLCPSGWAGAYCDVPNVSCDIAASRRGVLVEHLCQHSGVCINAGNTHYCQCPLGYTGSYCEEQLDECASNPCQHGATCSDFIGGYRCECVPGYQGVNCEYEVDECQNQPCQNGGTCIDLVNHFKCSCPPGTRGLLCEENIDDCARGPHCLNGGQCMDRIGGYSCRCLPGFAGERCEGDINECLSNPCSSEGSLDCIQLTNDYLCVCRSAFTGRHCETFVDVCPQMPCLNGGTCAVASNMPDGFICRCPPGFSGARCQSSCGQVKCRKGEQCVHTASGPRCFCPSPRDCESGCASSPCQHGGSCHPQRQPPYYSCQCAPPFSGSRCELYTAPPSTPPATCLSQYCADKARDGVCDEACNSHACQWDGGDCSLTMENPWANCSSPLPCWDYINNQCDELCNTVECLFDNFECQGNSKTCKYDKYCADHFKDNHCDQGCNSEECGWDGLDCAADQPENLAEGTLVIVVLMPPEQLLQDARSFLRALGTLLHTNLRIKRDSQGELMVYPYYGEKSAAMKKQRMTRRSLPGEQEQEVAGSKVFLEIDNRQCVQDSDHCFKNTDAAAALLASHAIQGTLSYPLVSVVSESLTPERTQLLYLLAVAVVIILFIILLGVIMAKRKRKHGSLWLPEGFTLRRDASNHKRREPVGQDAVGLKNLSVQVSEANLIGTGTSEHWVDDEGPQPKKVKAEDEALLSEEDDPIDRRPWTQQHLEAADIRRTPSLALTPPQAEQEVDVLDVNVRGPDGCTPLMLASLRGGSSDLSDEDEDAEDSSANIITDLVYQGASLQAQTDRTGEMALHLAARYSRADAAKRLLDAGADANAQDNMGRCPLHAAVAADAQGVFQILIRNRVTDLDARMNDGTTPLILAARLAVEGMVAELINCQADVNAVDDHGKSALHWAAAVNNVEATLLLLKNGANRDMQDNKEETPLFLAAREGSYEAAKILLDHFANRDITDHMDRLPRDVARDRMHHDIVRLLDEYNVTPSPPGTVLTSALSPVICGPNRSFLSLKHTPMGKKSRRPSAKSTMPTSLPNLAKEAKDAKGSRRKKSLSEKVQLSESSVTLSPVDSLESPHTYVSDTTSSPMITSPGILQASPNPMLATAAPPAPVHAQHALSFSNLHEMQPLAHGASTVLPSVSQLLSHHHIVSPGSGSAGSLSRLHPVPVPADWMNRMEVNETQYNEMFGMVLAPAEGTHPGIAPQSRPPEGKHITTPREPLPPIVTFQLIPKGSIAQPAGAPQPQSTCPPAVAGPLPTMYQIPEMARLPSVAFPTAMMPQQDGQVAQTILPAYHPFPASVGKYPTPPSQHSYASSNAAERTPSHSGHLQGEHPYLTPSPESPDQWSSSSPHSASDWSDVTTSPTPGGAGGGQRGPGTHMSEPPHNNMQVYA
row,SMILES,composite z-score
1,CC(C)=NO[C@H](C)c1cn([C@H](CO)Cc2ccccc2)nn1,0.0781
2,CCOC(=O)[C@H](CC(C)C)NC(=O)CCC1CC(OC(=O)NCc2cccc3ccccc23)CC2(CCCC(COC(=O)NCCOc3ccccc3)O2)O1 (stereo partly specified),1.2
3,O=C1C[C@@H](O)[C@@H](O)[C@@H]2[C@@H]3C(=O)N(C[C@@H]4CCCO4)C(=O)[C@@H]3CC[C@@H]12,0.686
4,CCOC(=O)[C@H](CC(C)C)NC(=O)CCC1CC(OC(=O)NCc2cccc3ccccc23)CC2(CCCC(COC(=O)NCCc3ccc(Cl)cc3)O2)O1 (stereo partly specified),0.461
5,CO[C@H]1COC(=O)CC=C[C@@H](C)[C@H](NS(=O)(=O)c2ccc(C)cc2)COC(=O)CCC[C@@H]1C,0.18
6,CO[C@H]1COC(=O)[C@H](C)NC(=O)CC=C[C@@H](C)[C@H](OC)COC(=O)[C@@H](OCc2ccccc2)C=C[C@@H]1C,-0.542
7,CCCNC(=O)OC[C@H]1O[C@H](CCON=C(C)CCN2CCCc3nc(C)c(C)cc32)C=C[C@@H]1Oc1ccc(OC)cc1,0.661
8,C#CCCCON=C1C[C@@H](O)[C@@H](O)[C@@H]2[C@@H]3C(=O)N(CC)C(=O)[C@@H]3CC[C@@H]12,0.656
9,COC(=O)[C@H](C)NC(=O)CCC1CC(OC(=O)NCc2ccc3c(c2)OCO3)CC2(CCCC(COC(=O)NCC3CCCCC3)O2)O1 (stereo partly specified),1.08
10,CO[C@H]1COC(=O)CC=C[C@@H](C)[C@H](OC)COC(=O)[C@@H]2CCCN2C(=O)CC=C[C@@H]1C,-0.162
11,CON=C[C@@H](NS(=O)(=O)c1ccc(C)cc1)[C@H](C)C=CCC(=O)OC,-0.98
12,COc1cccc([C@H]2Oc3ccc(OC)cc3C(=NO[C@H](C)c3cn([C@H](CO)Cc4ccccc4)nn3)[C@@H]2O)c1,-0.468
13,COc1ccc(COC(=O)NN=C2C[C@@H](O)[C@@H](O)[C@@H]3[C@@H]4C(=O)N(c5cccc(Oc6ccccc6)c5)C(=O)[C@@H]4CC[C@@H]23)cc1,-0.423
14,CO[C@@H]1COC(=O)CC=C[C@H](C)[C@H](OC)COC(=O)[C@H](C)NC(=O)CC=C[C@H]1C,-0.316
15,O=C1C[C@@H](O)[C@@H](O)[C@@H]2[C@@H]3C(=O)N(C[C@@H]4CCCO4)C(=O)[C@@H]3CC[C@H]12,0.733
16,COC(=O)[C@@H]1CC[C@@H](C)[C@H](c2ccc(Br)cc2)N1,0.0422
17,COC(=O)[C@@H]1CC[C@H](C)[C@@H](c2ccc(C)cc2)N1C(=O)c1ccc(C=NO[C@H](C)c2cn([C@@H]3COC[C@H]3O)nn2)cc1,1.14
18,Cn1c(=O)n2n(c1=O)[C@H]1[C@H](O)[C@@H]3O[C@@H]3C(=NOCc3ccccc3)[C@H]1CC2,0.0633

row,SMILES,composite z-score
1,CCOC(=O)NN=C1C[C@@H](O)[C@@H](O)[C@@H]2[C@@H]3C(=O)N(c4cccc(Oc5ccccc5)c4)C(=O)[C@@H]3CC[C@@H]12,-0.202
2,COC(=O)[C@H](C)NC(=O)CCC1CC(OC(=O)NCc2cccc3ccccc23)CC2(CCCC(COC(=O)NCC(c3ccccc3)c3ccccc3)O2)O1 (stereo partly specified),1.23
3,Cc1ccc(S(=O)(=O)n2c3ccccc3c3nnc(C(=O)c4ccccc4)nc32)cc1,0.197
4,COC(=O)C=CCCc1coc(C=CCNC(=O)OC)n1,0.485
5,CON=C1[C@H]2CCn3c(=O)n(-c4ccccc4)c(=O)n3[C@H]2[C@H](O)[C@@H]2O[C@H]12,0.41
6,CC(C)=CCCC(C)=CCON=C1C[C@@H](O)[C@@H](O)[C@@H]2[C@@H]3C(=O)N(C4CCCCC4)C(=O)[C@@H]3CC[C@@H]12,-0.0557
7,O=C1[C@H]2[C@H]3[C@H](O)[C@H](O)CC(=NOC[C@@H](O)COCc4ccco4)[C@H]3CC[C@H]2C(=O)N1C[C@@H]1CCCO1,0.256
8,O=C(NN=C1C[C@@H](O)[C@@H](O)[C@@H]2[C@@H]3C(=O)N(C[C@@H]4CCCO4)C(=O)[C@@H]3CC[C@@H]12)OCc1ccccc1,-0.122
9,COc1ccc(C#C[C@@H]2C=C[C@H](OC(C)=O)[C@@H](COC(C)=O)O2)cc1,0.395
10,CC(C)CON=C1C[C@@H](O)[C@@H](O)[C@@H]2[C@@H]3C(=O)N(c4cccc(Oc5ccccc5)c4)C(=O)[C@@H]3CC[C@@H]12,0.336
11,CCOC(=O)[C@H](CC(C)C)NC(=O)CCC1CC(OC(=O)NCc2cccc3ccccc23)CC2(CCCC(COC(=O)NCc3cccc(C(F)(F)F)c3)O2)O1 (stereo partly specified),0.611
12,C#CCCCON=C1C[C@@H](O)[C@@H](O)[C@@H]2[C@@H]3C(=O)N(Cc4ccccc4)C(=O)[C@@H]3CC[C@@H]12,0.181
13,COc1ccc(O[C@H]2C=C[C@@H](c3ccccc3)O[C@@H]2CON=CC[C@@H]2C=C[C@H](OC(C)=O)[C@@H](COC(C)=O)O2)cc1,-0.265
14,CC(C)(C)N1C(=O)[C@H]2[C@H]3[C@H](O)[C@H](O)CC(=O)[C@H]3CC[C@H]2C1=O,0.967
15,Cc1cc2c(nc1C)CCCCN2CC(C)ON=C[C@@H](C)[C@H](OCc1ccccc1)C(C)C (stereo partly specified),-1.38
16,C#CCCCON=C1C[C@@H](O)[C@@H](O)[C@@H]2[C@@H]3C(=O)N(CCC(=O)OCC)C(=O)[C@@H]3CC[C@H]12,0.872
17,CCOC(=O)[C@H](CC(C)C)NC(=O)CCC1CC(OC(=O)NCc2cccc3ccccc23)CC2(CCCC(COC(=O)NCCOC)O2)O1 (stereo partly specified),1.36
18,COc1ccc(COC(=O)NN=C2C[C@@H](O)[C@@H](O)[C@@H]3[C@@H]4C(=O)N(c5ccc(F)cc5F)C(=O)[C@@H]4CC[C@H]23)cc1,-0.412
